Data taken from the supplement of paper PMC6555819.

Key:
Experiment in all cases: PBM binding z-score (relative to random genomic background probes); higher = stronger binding; sequences stand for … in GC…GCGATTGACAGCGTAGAATGAAGG
[1] = tested on: FXR:RXRa (NR concentration 270 nM, RXRa partner concentration 90 nM)
Outline: (§1)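 Probes were double-stranded and carried 34-nt variable regions with direct-repeat seeds, single-nucleotide variants, half-site ablations and random human genomic background sequences, printed on custom Agilent 4×180K protein-binding microarrays. Arrays were incubated 1 h with ligand-free nuclear receptor dimers in PBS pH 7.4, 2% milk, 0.02% Triton X-100, 1 mM DTT, 0.2 mg/mL BSA and 0.4 mg/ml salmon testes DNA. Antibodies against each partner (one per run) detected binding, and scanned fluorescence was regression-normalized. Binding z-scores use the random background probes as reference.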

[2] = tested on: LXRa:RXRa (NR concentration 270 nM, RXRa partner concentration 90 nM)
Outline: as §1

[3] = tested on: LXRa homodimer (NR concentration 270 nM)
Outline: as §1

[4] = tested on: LXRb:RXRa (NR concentration 270 nM, RXRa partner concentration 90 nM)
Outline: as §1

[5] = tested on: LXRb homodimer (NR concentration 270 nM)
Outline: as §1

[6] = tested on: PPARa:RXRa (NR concentration 270 nM, RXRa partner concentration 90 nM)
Outline: as §1

[7] = tested on: PPARg:RXRa (NR concentration 180 nM, RXRa partner concentration 90 nM)
Outline: as §1

[8] = tested on: PPARg:RXRa 270nM:90nM, anti-RXR (NR concentration 270 nM, RXRa partner concentration 90 nM)
Outline: as §1

[9] = tested on: PPARg:RXRa 30nM:10nM, anti-RXR (NR concentration 30 nM, RXRa partner concentration 10 nM)
Outline: as §1

[10] = tested on: PPARg:RXRa 90nM:30nM, anti-RXR (NR concentration 90 nM, RXRa partner concentration 30 nM)
Outline: as §1

[11] = tested on: PPARg:RXRa DBDmut IVT, anti-RXR (DBD mutation: RXRa K156A/R161A, NR concentration 270 nM, RXRa partner concentration 90 nM)
Outline: as §1

[12] = tested on: PPARg:RXRa IVT, anti-PPARg (NR concentration 270 nM, RXRa partner concentration 90 nM)
Outline: as §1

[13] = tested on: PPARg DBDmut:RXRa IVT, anti-PPARg (DBD mutation: PPARg1 K132A/R137A, NR concentration 270 nM, RXRa partner concentration 90 nM)
Outline: as §1

[14] = tested on: PPARg DBDmut IVT, anti-PPARg (DBD mutation: PPARg1 K132A/R137A, NR concentration 270 nM)
Outline: as §1

[15] = tested on: PPARg homodimer (NR concentration 180 nM)
Outline: as §1

[16] = tested on: PXR:RXRa (NR concentration 270 nM, RXRa partner concentration 90 nM)
Outline: as §1

[17] = tested on: PXR homodimer (NR concentration 270 nM)
Outline: as §1

[18] = tested on: RARa:RXR (NR concentration 270 nM, RXRa partner concentration 90 nM)
Outline: as §1

[19] = tested on: RARa homodimer (NR concentration 270 nM)
Outline: as §1

[20] = tested on: RARb:RXRa (NR concentration 270 nM, RXRa partner concentration 90 nM)
Outline: as §1

## ACTAGTTGGTCAGCTAAGGTCACACACAATTCGG
[1]
  PBM binding z-score: 3.65
[2]
  PBM binding z-score: 3.51
[3]
  PBM binding z-score: 2.56
[4]
  PBM binding z-score: 3.35
[5]
  PBM binding z-score: 0.836
[6]
  PBM binding z-score: 3.93
[7]
  PBM binding z-score: 1.94
[8]
  PBM binding z-score: 2.76
[9]
  PBM binding z-score: 0.836
[10]
  PBM binding z-score: 1.64
[11]
  PBM binding z-score: 1.38
[12]
  PBM binding z-score: 2.77
[13]
  PBM binding z-score: 0.873
[14]
  PBM binding z-score: 0.678
[15]
  PBM binding z-score: 3.37
[16]
  PBM binding z-score: 5.12
[17]
  PBM binding z-score: 1.46
[18]
  PBM binding z-score: 4.92
[19]
  PBM binding z-score: 2.09
[20]
  PBM binding z-score: 4

## GCTAGTTGGTCAGTAAAAGATCACACACCGGTCG
[1]
  PBM binding z-score: -0.109
[2]
  PBM binding z-score: -0.07
[3]
  PBM binding z-score: 0.00819
[4]
  PBM binding z-score: -0.18
[5]
  PBM binding z-score: -0.212
[6]
  PBM binding z-score: -0.194
[7]
  PBM binding z-score: 0.637
[8]
  PBM binding z-score: -0.0816
[9]
  PBM binding z-score: -0.233
[10]
  PBM binding z-score: -0.12
[11]
  PBM binding z-score: 0.304
[12]
  PBM binding z-score: 0.185
[13]
  PBM binding z-score: -0.527
[14]
  PBM binding z-score: 0.421
[15]
  PBM binding z-score: 0.2
[16]
  PBM binding z-score: -0.208
[17]
  PBM binding z-score: -0.161
[18]
  PBM binding z-score: 0.0692
[19]
  PBM binding z-score: 0.555
[20]
  PBM binding z-score: 0.45

## TCTATTAGTTGATTAGGGAAACCGAAACAGCGGA
[1]
  PBM binding z-score: 0.843
[2]
  PBM binding z-score: 0.826
[3]
  PBM binding z-score: 0.343
[4]
  PBM binding z-score: 0.602
[5]
  PBM binding z-score: 0.852
[6]
  PBM binding z-score: 0.623
[7]
  PBM binding z-score: -0.0137
[8]
  PBM binding z-score: 2.16
[9]
  PBM binding z-score: 3.69
[10]
  PBM binding z-score: 3.2
[11]
  PBM binding z-score: 2.16
[12]
  PBM binding z-score: 0.295
[13]
  PBM binding z-score: 0.834
[14]
  PBM binding z-score: 0.978
[15]
  PBM binding z-score: 1.03
[16]
  PBM binding z-score: 0.624
[17]
  PBM binding z-score: 1.07
[18]
  PBM binding z-score: 0.778
[19]
  PBM binding z-score: 1.68
[20]
  PBM binding z-score: 0.394

## CCTTACGGGTCACTGACAGGTAATAGCATTTGGA
[1]
  PBM binding z-score: 5.68
[2]
  PBM binding z-score: 3.58
[3]
  PBM binding z-score: 0.0221
[4]
  PBM binding z-score: 3.16
[5]
  PBM binding z-score: -0.0553
[6]
  PBM binding z-score: 5.08
[7]
  PBM binding z-score: 4.51
[8]
  PBM binding z-score: 4.42
[9]
  PBM binding z-score: 1.29
[10]
  PBM binding z-score: 3.12
[11]
  PBM binding z-score: 3.21
[12]
  PBM binding z-score: 3.64
[13]
  PBM binding z-score: 1.3
[14]
  PBM binding z-score: 1.52
[15]
  PBM binding z-score: 4.26
[16]
  PBM binding z-score: 2.95
[17]
  PBM binding z-score: -0.116
[18]
  PBM binding z-score: 4.05
[19]
  PBM binding z-score: 1.66
[20]
  PBM binding z-score: 3.79

## CCGAGTAGGTTATGCGGCATTCAGGCAACGGTGA
[1]
  PBM binding z-score: -0.091
[2]
  PBM binding z-score: 0.00702
[3]
  PBM binding z-score: -0.177
[4]
  PBM binding z-score: -0.0522
[5]
  PBM binding z-score: -0.569
[6]
  PBM binding z-score: 0.802
[7]
  PBM binding z-score: 0.774
[8]
  PBM binding z-score: 1.06
[9]
  PBM binding z-score: -0.439
[10]
  PBM binding z-score: 0.685
[11]
  PBM binding z-score: 2.82
[12]
  PBM binding z-score: 2.03
[13]
  PBM binding z-score: -1.08
[14]
  PBM binding z-score: -0.567
[15]
  PBM binding z-score: 0.671
[16]
  PBM binding z-score: -0.0535
[17]
  PBM binding z-score: 0.0083
[18]
  PBM binding z-score: 0.343
[19]
  PBM binding z-score: 0.296
[20]
  PBM binding z-score: 0.464

## ATCGCAAGGTCGAGGTGAGTATAGAGAAAGGGAA
[1]
  PBM binding z-score: 1.56
[2]
  PBM binding z-score: 0.947
[3]
  PBM binding z-score: -0.582
[4]
  PBM binding z-score: 0.995
[5]
  PBM binding z-score: -0.275
[6]
  PBM binding z-score: 2.5
[7]
  PBM binding z-score: 1.05
[8]
  PBM binding z-score: 0.957
[9]
  PBM binding z-score: 0.1
[10]
  PBM binding z-score: 0.379
[11]
  PBM binding z-score: -0.0497
[12]
  PBM binding z-score: 1.28
[13]
  PBM binding z-score: 0.589
[14]
  PBM binding z-score: -0.0017
[15]
  PBM binding z-score: -0.0351
[16]
  PBM binding z-score: 1.04
[17]
  PBM binding z-score: -0.378
[18]
  PBM binding z-score: 1.52
[19]
  PBM binding z-score: -0.173
[20]
  PBM binding z-score: 2.75
